Measurements from PubChem BioAssay AID1159580 (chemical genetic matrix, 2015).
Values joined by “and” are separate entries in the source; they are usually repeats but may differ in a detail not shown here. Equal values may be shown once. The whole screen tested about 5,500 compounds, of which about 2,000 (36%) were called active. Another 18% or so got no clear call; they are omitted. This is one part of the list. A number with no mark means an inactive call. Rule as the data show it: active = normalized growth mostly below about 0.91 (no sharp cut-off); inconclusive = no clear call, values can overlap the other calls; inactive = mostly above about 0.92.

Test: chemical genetic growth profiling, strain panel (AID 1159580);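 also: tested at 20 µM; growth read once vehicle control cultures reached saturation at 30 °C; 1 = growth at the plate median or of vehicle wells; lower values mean less growth of the strain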
Conditions: S. cerevisiae deletion strains, growth OD

SMILES: COc1ccc([C@H]2COc3c(ccc(O)c3OC)C2)c(OC)c1O
- normalized growth (locus YAL021C, strain ccr4, hits give low values): 0.984
- normalized growth (locus YAL026C, strain drs2, hits give low values): 0.975
- normalized growth (locus YAL030W, strain snc1, hits give low values): 0.992
- normalized growth (locus YBL061C, strain skt5, hits give low values): 0.989
- normalized growth (locus YBR009C, strain hhf1, hits give low values): 0.976
- normalized growth (locus YBR021W, strain FUR4, hits give low values): 1.11
- normalized growth (locus YBR023C, strain chs3, hits give low values): 0.985
- normalized growth (locus YBR171W, strain sec66, hits give low values): 0.969
- normalized growth (locus YBR229C, strain ROT2, hits give low values): 0.947
- normalized growth (locus YBR231C, strain swc5, hits give low values): 0.988
- normalized growth (locus YBR279W, strain paf1, hits give low values): 0.984
- normalized growth (locus YCL011C, strain gbp2, hits give low values): 0.972
- normalized growth (locus YCL016C, strain dcc1, hits give low values): 0.989
- normalized growth (locus YCL029C, strain bik1, hits give low values): 0.993
- normalized growth (locus YCL061C, strain MRC1, hits give low values): 0.968
- normalized growth (locus YCL069W, strain vba3, hits give low values): 0.988
- normalized growth (locus YCR088W, strain abp1, hits give low values): 0.984
- normalized growth (locus YDL005C, strain med2, hits give low values): 0.975
- normalized growth (locus YDL035C, strain GPR1, hits give low values): 0.998
- normalized growth (locus YDL040C, strain nat1, hits give low values): 0.991
- normalized growth (locus YDL074C, strain BRE1, hits give low values): 1.02
- normalized growth (locus YDL101C, strain DUN1, hits give low values): 0.978
- normalized growth (locus YDL185W, strain tfp1, hits give low values): 0.946
- normalized growth (locus YDL192W, strain arf1, hits give low values): 0.971
- normalized growth (locus YDR001C, strain nth1, hits give low values): 0.986
- normalized growth (locus YDR069C, strain doa4, hits give low values): 0.979
- normalized growth (locus YDR101C, strain arx1, hits give low values): 0.969
- normalized growth (locus YDR137W, strain rgp1, hits give low values): 0.828 (active)
- normalized growth (locus YDR159W, strain sac3, hits give low values): 0.974
- normalized growth (locus YDR162C, strain NBP2, hits give low values): 0.943
- normalized growth (locus YDR195W, strain ref2): 1
- normalized growth (locus YDR297W, strain sur2, hits give low values): 0.98
- normalized growth (locus YDR318W, strain mcm21, hits give low values): 0.986
- normalized growth (locus YDR334W, strain swr1, hits give low values): 0.962
- normalized growth (locus YDR335W, strain msn5, hits give low values): 0.98
- normalized growth (locus YDR388W, hits give low values): 0.995
- normalized growth (locus YDR392W, strain spt3, hits give low values): 0.926
- normalized growth (locus YDR502C, strain sam2, hits give low values): 0.977
- normalized growth (locus YEL003W, strain gim4, hits give low values): 0.976
- normalized growth (locus YEL037C, strain rad23, hits give low values): 0.992
- normalized growth (locus YEL061C, strain CIN8 (second series), hits give low values): 0.973
- normalized growth (locus YEL061C, strain CIN8, hits give low values): 0.985
- normalized growth (locus YER015W, strain faa2, hits give low values): 0.989
- normalized growth (locus YER016W, strain bim1, hits give low values): 0.983
- normalized growth (locus YER110C, hits give low values): 0.962
- normalized growth (locus YER111C, strain swi4, hits give low values): 0.983
- normalized growth (locus YER155C, strain BEM2 (second series), hits give low values): 0.988
- normalized growth (locus YER155C, strain BEM2, hits give low values): 1.01
- normalized growth (locus YER167W, strain BCK2, hits give low values): 1
- normalized growth (locus YFR010W, strain ubp6, hits give low values): 0.957
- normalized growth (locus YGL078C, strain dbp3, hits give low values): 0.978
- normalized growth (locus YGL086W, strain mad1, hits give low values): 0.994
- normalized growth (locus YGL167C, strain pmr1, hits give low values): 0.981
- normalized growth (locus YGL173C, strain kem1, hits give low values): 0.977
- normalized growth (locus YGL227W, strain vid30, hits give low values): 0.988
- normalized growth (locus YGL240W, strain doc1, hits give low values): 0.978
- normalized growth (locus YGL248W, strain PDE1, hits give low values): 0.985
- normalized growth (locus YGL253W, strain hxk2, hits give low values): 0.997
- normalized growth (locus YGR078C, strain PAC10, hits give low values): 0.989
- normalized growth (locus YGR135W, strain pre9, hits give low values): 0.986
- normalized growth (locus YGR229C, strain SMI1, hits give low values): 0.987
- normalized growth (locus YGR252W, strain gcn5, hits give low values): 1.03
- normalized growth (locus YHR013C, strain ard1, hits give low values): 0.978
- normalized growth (locus YHR027C, strain rpn1, hits give low values): 0.978
- normalized growth (locus YHR030C, strain SLT2, hits give low values): 1
- normalized growth (locus YHR079C, strain IRE1 (second series), hits give low values): 0.997
- normalized growth (locus YHR079C, strain IRE1, hits give low values): 1.02
- normalized growth (locus YHR094C, strain hxt1, hits give low values): 0.98
- normalized growth (locus YHR129C, strain ARP1, hits give low values): 1.01
- normalized growth (locus YHR142W, strain chs7, hits give low values): 0.968
- normalized growth (locus YHR200W, strain rpn10, hits give low values): 0.967
- normalized growth (locus YIL066C, strain RNR3, hits give low values): 0.975
- normalized growth (locus YIL073C, strain SPO22, hits give low values): 0.924
- normalized growth (locus YIL125W, strain kgd1, hits give low values): 0.987
- normalized growth (locus YIR030C, strain dcg1, hits give low values): 1
- normalized growth (locus YJL092W, strain hpr5, hits give low values): 0.977
- normalized growth (locus YJL095W, strain BCK1 (second series), hits give low values): 0.995
- normalized growth (locus YJL095W, strain BCK1, hits give low values): 0.98 and 1.03
- normalized growth (locus YJL115W, strain asf1, hits give low values): 0.967
- normalized growth (locus YJL129C, strain trk1, hits give low values): 0.977
- normalized growth (locus YJL134W, strain LCB3, hits give low values): 0.994
- normalized growth (locus YJL154C, strain vps35, hits give low values): 0.983
- normalized growth (locus YJL164C, strain tpk1, hits give low values): 0.967
- normalized growth (locus YJL166W, strain qcr8, hits give low values): 0.993
- normalized growth (locus YJL168C, strain set2, hits give low values): 0.989
- normalized growth (locus YJL187C, strain SWE1 (second series), hits give low values): 0.981
- normalized growth (locus YJL187C, strain SWE1, hits give low values): 0.991
- normalized growth (locus YJR043C, strain POL32, hits give low values): 0.987
- normalized growth (locus YJR066W, strain TOR1, hits give low values): 1.01
- normalized growth (locus YJR075W, strain HOC1, hits give low values): 0.969
- normalized growth (locus YKL009W, strain mrt4, hits give low values): 0.977
- normalized growth (locus YKL068W, hits give low values): 0.973
- normalized growth (locus YKL085W, strain MDH1 (second series), hits give low values): 0.974
- normalized growth (locus YKL085W, strain MDH1, hits give low values): 0.974
- normalized growth (locus YKL160W, strain elf1, hits give low values): 0.986
- normalized growth (locus YKL190W, strain CNB1, hits give low values): 0.991
- normalized growth (locus YKR001C, strain vps1, hits give low values): 1
- normalized growth (locus YKR026C, strain gcn3, hits give low values): 0.982
- normalized growth (locus YKR091W, strain srl3, hits give low values): 0.992
- normalized growth (locus YLL001W, strain dnm1, hits give low values): 0.978
- normalized growth (locus YLL026W, hits give low values): 0.994
- normalized growth (locus YLL041C, strain sdh2, hits give low values): 0.98
- normalized growth (locus YLR027C, strain aat2, hits give low values): 1
- normalized growth (locus YLR039C, strain RIC1, hits give low values): 0.953
- normalized growth (locus YLR058C, strain SHM2, hits give low values): 0.98
- normalized growth (locus YLR102C, strain apc9, hits give low values): 0.997
- normalized growth (locus YLR113W, strain HOG1, hits give low values): 0.969
- normalized growth (locus YLR221C, strain rsa3, hits give low values): 0.993
- normalized growth (locus YLR258W, strain gsy2, hits give low values): 0.992
- normalized growth (locus YLR262C, strain YPT6 (second series), hits give low values): 0.912
- normalized growth (locus YLR262C, strain YPT6, hits give low values): 0.939
- normalized growth (locus YLR268W, strain sec22, hits give low values): 0.99
- normalized growth (locus YLR320W, strain mms22, hits give low values): 0.987
- normalized growth (locus YLR330W, strain CHS5, hits give low values): 1
- normalized growth (locus YLR342W, strain FKS1 (second series), hits give low values): 1.05
- normalized growth (locus YLR342W, strain FKS1, hits give low values): 0.989
- normalized growth (locus YLR357W, strain rsc2, hits give low values): 0.978
- normalized growth (locus YLR370C, strain arc18, hits give low values): 0.977
- normalized growth (locus YLR371W, strain rom2, hits give low values): 0.994
- normalized growth (locus YLR384C, strain iki3, hits give low values): 0.995
- normalized growth (locus YLR418C, strain cdc73, hits give low values): 1
- normalized growth (locus YML016C, strain PPZ1, hits give low values): 0.995
- normalized growth (locus YML032C, strain rad52, hits give low values): 0.993
- normalized growth (locus YML120C, strain ndi1, hits give low values): 0.979
- normalized growth (locus YML124C, strain tub3, hits give low values): 0.974
- normalized growth (locus YMR058W, strain fet3, hits give low values): 0.97
- normalized growth (locus YMR078C, strain ctf18, hits give low values): 0.99
- normalized growth (locus YMR125W, strain sto1, hits give low values): 0.979
- normalized growth (locus YMR129W, hits give low values): 0.977
- normalized growth (locus YMR205C, strain PFK2, hits give low values): 0.978
- normalized growth (locus YMR223W, strain ubp8, hits give low values): 0.972
- normalized growth (locus YMR231W, strain pep5, hits give low values): 0.996
- normalized growth (locus YMR307W, strain GAS1, hits give low values): 1.09
- normalized growth (locus YNL067W, strain RPL9B, hits give low values): 0.996
- normalized growth (locus YNL071W, strain lat1, hits give low values): 0.982
- normalized growth (locus YNL183C, strain NPR1, hits give low values): 0.974
- normalized growth (locus YNL209W, strain ssb2, hits give low values): 0.987
- normalized growth (locus YNL233W, strain BNI4, hits give low values): 0.996
- normalized growth (locus YNL248C, strain rpa49, hits give low values): 0.977
- normalized growth (locus YNL250W, strain rad50, hits give low values): 0.968
- normalized growth (locus YNL271C, strain bni1, hits give low values): 0.979
- normalized growth (locus YNL298W, strain CLA4, hits give low values): 0.975
- normalized growth (locus YNL307C, strain MCK1, hits give low values): 0.986
- normalized growth (locus YNL322C, strain KRE1 (second series), hits give low values): 0.991
- normalized growth (locus YNR049C, strain mso1, hits give low values): 0.995
- normalized growth (locus YNR052C, strain pop2, hits give low values): 0.996
- normalized growth (locus YOL006C, strain TOP1, hits give low values): 1.1
- normalized growth (locus YOL012C, strain htz1): 0.955
- normalized growth (locus YOL147C, strain pex11, hits give low values): 0.995
- normalized growth (locus YOR001W, strain rrp6, hits give low values): 0.986
- normalized growth (locus YOR061W, strain CKA2, hits give low values): 0.966
- normalized growth (locus YOR069W, strain VPS5, hits give low values): 0.999
- normalized growth (locus YOR070C, strain gyp1, hits give low values): 0.988
- normalized growth (locus YOR080W, strain dia2, hits give low values): 0.988
- normalized growth (locus YOR083W, strain WHI5, hits give low values): 0.985
- normalized growth (locus YOR106W, strain vam3, hits give low values): 0.976
- normalized growth (locus YOR136W, strain idh2, hits give low values): 0.978
- normalized growth (locus YOR144C, strain elg1, hits give low values): 0.983
- normalized growth (locus YOR184W, strain ser1, hits give low values): 0.956
- normalized growth (locus YOR231W, strain MKK1, hits give low values): 1.03
- normalized growth (locus YOR265W, strain rbl2, hits give low values): 0.994
- normalized growth (locus YOR270C, strain vph1, hits give low values): 0.933
- normalized growth (locus YOR290C, strain snf2, hits give low values): 0.966
- normalized growth (locus YOR316C, strain cot1, hits give low values): 0.981
- normalized growth (locus YPL051W, strain arl3, hits give low values): 0.995
- normalized growth (locus YPL055C, strain LGE1, hits give low values): 1.01
- normalized growth (locus YPL078C, strain atp4, hits give low values): 0.986
- normalized growth (locus YPL106C, strain sse1, hits give low values): 0.989
- normalized growth (locus YPL240C, strain hsp82, hits give low values): 0.963
- normalized growth (locus YPL241C, strain CIN2, hits give low values): 0.958
- normalized growth (locus YPL256C, strain CLN2, hits give low values): 1.03
- normalized growth (locus YPR119W, strain clb2, hits give low values): 0.978
- normalized growth (locus YPR141C, strain kar3, hits give low values): 0.979
- normalized growth (locus YPR163C, strain tif3, hits give low values): 0.981
- normalized growth (locus YPR167C, strain met16, hits give low values): 1
- normalized growth (strain wtn01, hits give low values): 0.981
